Results on one molecule are retold here after PubChem BioAssay AID504521 (NMMLSC, 2011).

This test in a line: aptamer fluorescence quenchers, flow cytometry – biochemical, cherry pick 1, bead-based flow cytometry, artefact control for GRK2 RNA aptamer inhibitor project, dose response (AID 504521). To be noted: Fluorescent RNA aptamer beads, quenching, hits give high values.

Structures are written as SMILES. The list shows a part of the results. Unmarked numbers belong to inactive results.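 Rule for the calls: active = compounds whose bead fluorescence drops by more than 37 kMESF across the dose range, marking them as dye quenchers; inactive = the rest.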

Regarding `COc1ccc(N2C(=O)/C(=C/c3ccco3)C(=O)NC2=S)cc1`, the fluorescence change (kMESF span) is 12 kMESF.
